Source: PubChem BioAssay (National Center for Advancing Translational Sciences (NCATS))
Shown are actives, neighbours in structure and some others; about 18% of the full set was active somewhere.
IL-1B inflam inh – blocks inflammasome-driven IL-1 beta release. activity change, % at 57.5 µM. 4.7% of 360,000 active. THP-1 LPS/ATP IL-1B secretion, AlphaLISA, 16 h; active compounds read low; in the data active = activity change below about -50%; inconclusive = mostly about -30% to -49%
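Secreted IL-1B measured by AlphaLISA bead assay after 16 h compound exposure of THP-1 cells; compounds (final up to 57.5 uM) added 1 h before LPS (250 ng/mL) and ATP (1.25 mM) stimulation; lower signal means less secretion.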
CtBP-E1A blk – blocks the CtBP interaction with E1A. 0.49% of 340,000 active. activity change, % (test concentration not listed). AlphaScreen GST-E1A/His-CtBP binding, 1536-well; active compounds read low; in the data active = activity change below about -65%; inconclusive = mostly about -30% to -63%
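Steps: dispense buffer (Tris pH 8.0, NaCl 300 mM, TCEP 1 mM, BSA, Tween 20); add 5X protein mix (GST-E1A, His-CtBP, 125 nM each); pin 23 nL compound; 2 h at 37 °C, dark; add 5X beads (50 ug/mL); 1 h; read.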
TDP1 cell noCPT – qHTS for Inhibitors of human tyrosyl-DNA phosphodiesterase 1 (TDP1): qHTS in cells in absence of CPT; DT40 Tdp1-/- hTDP1 cells, no CPT, ATP luminescence, 48 h; 15% of 420,000 active; Potency, µM (series often up to 46.2 µM), hits mostly inhibitors; also: nearly all actives have a fitted effect of over 55% in size
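Cells were dispensed at 400 per well, compounds added by pin tool, plates incubated ≥48 hr at 37 °C, then CellTiter-Glo added for 30 min at room temperature before luminescence reading. Line: DT40 Tdp1-/- complemented with hTDP1; camptothecin omitted.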
DT40 TDP1 CPT – growth inhibition of DT40 Tdp1-/-;hTDP1 cells with camptothecin (screen for TDP1 inhibitors); chicken DT40 Tdp1-/-;hTDP1 cells + 20 nM CPT, ATP luminescence, 48 h; Potency, µM (doses to about 46.2 µM), usual class: inhibitors; 12% of 420,000 active; AID 686979; also: nearly all actives have a fitted effect of over 55% in size
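Chicken DT40 Tdp1-/- cells stably complemented with human TDP1 were seeded at 400 cells/well in medium containing 20 nM camptothecin, exposed to pin-transferred compounds, and grown at 37 °C for at least 48 hr. Viability was read as ATP luminescence.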
TDP1 inh – TDP1 (human) enzyme inhibition; recombinant TDP1, AlphaScreen DNA substrate cleavage; 0.28% of 350,000 active; Q9NUW8; Potency, µM (series often up to 130 µM), hits mostly inhibitors; also: nearly all actives have a fitted effect of over 40% in size
Target sequence (Q9NUW8 whole entry, looked up): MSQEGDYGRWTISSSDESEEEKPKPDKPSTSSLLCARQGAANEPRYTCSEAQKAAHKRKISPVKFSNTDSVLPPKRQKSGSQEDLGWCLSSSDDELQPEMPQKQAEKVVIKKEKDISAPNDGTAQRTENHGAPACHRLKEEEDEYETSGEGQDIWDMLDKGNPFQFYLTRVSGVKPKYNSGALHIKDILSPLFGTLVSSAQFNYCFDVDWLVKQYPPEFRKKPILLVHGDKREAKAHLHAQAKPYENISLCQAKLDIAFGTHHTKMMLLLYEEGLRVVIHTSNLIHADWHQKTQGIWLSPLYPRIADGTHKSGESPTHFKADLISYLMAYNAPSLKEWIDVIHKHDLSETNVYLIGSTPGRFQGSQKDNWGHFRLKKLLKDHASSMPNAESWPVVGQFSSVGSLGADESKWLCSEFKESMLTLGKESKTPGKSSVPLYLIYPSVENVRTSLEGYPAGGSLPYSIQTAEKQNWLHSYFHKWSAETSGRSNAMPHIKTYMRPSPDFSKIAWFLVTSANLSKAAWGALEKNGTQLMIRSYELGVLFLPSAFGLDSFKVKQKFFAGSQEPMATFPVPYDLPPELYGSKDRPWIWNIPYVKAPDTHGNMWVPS
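Steps: enzyme plus compound, 15 min RT; add biotin/phosphotyrosine-FITC oligonucleotide (15 nM final), react 5 min; add donor/acceptor beads (10 ug/ml final), 10 min; read AlphaScreen. Tdp1 at 1 nM final.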
Six1-Eya2 inh – blocks human Six1 binding to Eya2. AlphaScreen GST-Six1/His-Eya2 binding, biochemical; active compounds read low. 0.56% of 360,000 active. activity change, % (concentration not given with the values). Q15475+O00167; in the data active = activity change below about -65%; inconclusive = mostly about -30% to -63%
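Homogeneous AlphaScreen proximity assay pairing GST-Six1 with His-tagged Eya2 (added as 5X mix: 250 nM and 500 nM) in 50 mM Tris pH 8.0, 300 mM NaCl, 1 mM TCEP. Glutathione donor and nickel acceptor beads; 1 h, 37 °C, dark.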
Hits are given with their value; 0 = inactive; ? = inconclusive; - = no result given. Unless noted, calls follow the shape of the dose curve; as a rule, active = well fitted curve in the direction sought with a large enough effect; inconclusive = small, poorly fitted or top-dose-only effect, or another doubt; inactive = no such curve, though single readings can be large; an effect the other way counts as inactive or inconclusive.

SMILES	IL-1B inflam inh	CtBP-E1A blk	TDP1 cell noCPT	DT40 TDP1 CPT	TDP1 inh	Six1-Eya2 inh
Cc1ccc2occ(/C=N/NC(N)=S)c(=O)c2c1	0	0	25.9µM	?	0	0
O=C(OCC(=O)N1CCOCC1)c1cc(=O)[nH]c2ccccc12	0	0	0	0	0	0
COc1nnc(-c2ccc(N3CCOCC3)c(NC(=O)c3ccco3)c2)c2ccccc12	0	0	26µM	?	0	0
COc1cccc(-c2cc(C(=O)Nc3c(C)nn(Cc4ccccc4)c3C)no2)c1	0	0	18.4µM	?	0	0
Cc1cccc(N(C(=O)c2csnn2)C(C(=O)NC2CCCC2)c2ccncc2)c1 (centres undefined)	0	0	0	0	0	0
O=C1N=C2N(CCN3CCCCC3)c3ccccc3N2/C1=C\c1ccc([N+](=O)[O-])s1	0	0	?	9.2µM	-	0
CSCCC(NC(=O)COc1ccccc1)C(=O)N1CCCCC1 (centres undefined)	0	0	0	0	0	0
Cc1c([N+](=O)[O-])cc(C(=O)Oc2ccc(Br)cc2C(=S)N2CCCCC2)cc1[N+](=O)[O-]	?	0	?	0	0	0
O=C(c1cc(-c2ccccc2)nc2ccccc12)N1N=C(C(F)F)CC1(O)C(F)F (centres undefined)	0	0	0	0	0	0
COc1ccc(-c2c3c(=O)n(C)c(=O)n(C)c3c3n2-c2ccccc2NC3c2ccco2)cc1 (centres undefined)	-	-	?	14.6µM	0	-
Cn1c(N)c(C(=O)CSc2ccc3c(c2)OCCO3)c(=O)n(C)c1=O	0	0	18.4µM	18.4µM	0	0
C#CC[N+](C)(C)CC#Cc1ccccc1	-66	-	0	0	0	0
Cc1ccc(Cl)c2c(N=Nc3ccccc3)c(O)[nH]c12	0	-	0	0	0	0
COc1ccc(Br)cc1CNC(=O)C1CCC(=O)N1C(C)C (centres undefined)	0	0	0	0	-	0
O=S(=O)(c1ccccc1)N1CCC2(CCCN(c3cccc(-c4ccccc4)c3)C2)CC1	-	-	0	0	-	-
Cc1ccc(S(=O)(=O)N2CCN(C(=O)c3cc4c(s3)CCC(C)C4)CC2)cc1 (centres undefined)	0	0	16µM	?	0	0
CCOc1ccc(NC(=O)c2c(NCc3cccnc3)sc3c2CCCC3)cc1	-	-	?	?	0	-
Cc1ccc(C(=O)N/C(=C\c2cn(S(=O)(=O)N(C)C)c3ccccc23)C(=O)NCCCN2CCOCC2)cc1	0	0	?	?	0	0
COc1cc(C)nc(NCc2ccccc2)n1	0	0	?	?	0	0
COC(=O)[C@@H]1C[C@]2(OC(=O)c3ccccc3)C=CC(=O)C[C@@H]2N1C(=O)OCc1ccccc1	-107	0	7.3µM	6.5µM	0	0
CCN(CC)C(=O)[C@H]1C[C@H](CC(=O)NCCC2=CCCCC2)C(=O)N2CCc3c([nH]c4ccc(Cl)cc34)[C@]12C	-54	0	21µM	16µM	0	0
N/C(=N\OC(=O)Nc1ccc(Cl)cc1)c1ncc(C(F)(F)F)cc1Cl	0	0	0	0	0	0
N=C1C(c2ccccc2)=C(O)CN1c1ccccc1N1CCOCC1	0	0	0	0	0	0
COc1ccc(NC(=O)CSc2nnc3n2CCCCC3)cc1OC	?	0	0.206µM	0	-	0
Cc1[nH]cnc1CSCc1ccc(F)cc1	0	0	0	0	0	0
CN(C)C(=O)c1ccc(-c2cc(Nc3ccccc3)ncn2)cc1	-	-	0	?	-	-
CCOc1ccccc1NC(=O)Nc1ccc2nc(N3CCN(C)CC3)cc(C)c2c1	-	-	23µM	?	0	-
CC(=O)/C=C/c1ccccc1O	0	-	?	0	0	0
Cc1cc(C)c(C#N)c(SCC(=O)c2ccccc2)n1	0	0	0	16µM	0	0
